Experimental findings from PubChem BioAssay AID1035475 (Broad Institute, 2014) are described below.

The test can be described thus: inhibitors of fibronectin matrix deposition, dose response, AH1F cells, Alexa488-FN fluorescence, cherry-picks (AID 1035475).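 Also: AH1F fibroblasts incorporating labeled fibronectin into their extracellular matrix.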

Measured potencies and affinities stand elsewhere. Inconclusive results are not listed. Active and inactive are the calls of the source.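 The calls were made as follows: active = fluorescent signal drops by 40% or more, counted as a hit; inconclusive = no clear call, values can overlap the other calls; inactive = the rest, including any activity in the opposite direction.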

With `C[C@H]1CN([C@@H](C)CO)C(=O)c2cc(-c3ccccc3)cnc2O[C@@H]1CN(C)Cc1ccccc1`, the outcome was inactive.
Consider `COc1ccc(-c2csc(CCn3nc(C)cc3C)n2)cc1OC`, for which the call was inactive.
Take `O=C(C[C@@H]1C[C@@H]2c3cc(NC(=O)c4ccc5c(c4)OCO5)ccc3O[C@@H]2[C@@H](CO)O1)NCc1ccc(Oc2ccccc2)cc1`: the call was inactive.
The result for `COc1cccc(-c2ccc3c(c2)[C@H]2[C@H](CCN2S(=O)(=O)c2cccc(OC)c2)[C@@H](CO)N3)c1` reads “inactive”.
To `c1ccc2[nH]c(SCc3cn4cccnc4n3)nc2c1` belongs “inactive”; to `Cc1ccc(S(=O)(=O)N2CC3(C)CN(S(=O)(=O)c4ccc(C)cc4)CC(C)(C2)C3=O)cc1`, “inactive”.
Consider `O=C(Nc1ccccc1F)N1C[C@H]2[C@@H](c3ccccc31)[C@@H](CO)N2C(=O)C1CC1`, for which the call was inactive.
On to `CC1CN(C(=O)c2cc3c(=O)n4ccccc4nc3n2C)CC(C)O1` (configuration not stated), for which the result was inactive.
Take `COc1ccc(C)cc1N(CC(=O)Nc1cccc(N(C)S(C)(=O)=O)c1)S(C)(=O)=O`: the outcome was inactive.
Take `COC(=O)C[C@@H]1CC[C@H]2[C@H](COc3ccc(NC(=O)Cc4cccs4)cc3C(=O)N2C)O1`: the result was inactive.
For `C=CCC[C@H](Cc1ccc(F)cc1)C(=O)OC[C@H](Cc1c[nH]c2ccccc12)NC(=O)[C@@H](CC=C)CC(=O)N[C@@H](CO)Cc1ccccc1`, the compound was classed as inactive.
The result for `COCC(=O)Nc1ccc2c(c1)C(=O)N(C)[C@@H]1CC[C@@H](CC(=O)NCc3ccccc3Cl)O[C@H]1CO2` reads “inactive”.
Turning to `CO[C@H]1CN(C)C(=O)c2cc(NC(=O)Nc3cc(Cl)cc(Cl)c3)ccc2OC[C@H](C)NC[C@H]1C`, the compound was called inactive.
As for `CC(NC(=O)CSc1ccc(S(=O)(=O)N2CCOCC2)cn1)c1ccc(Cl)cc1Cl` (configuration not stated), the outcome was inactive.
For `C[C@H](CO)N1C[C@H](C)[C@H](CN(C)Cc2ccccc2)Oc2ncc(-c3ccccc3)cc2C1=O`, the call was inactive.
`CN(C)C(=O)c1ccc(-c2ccc3c(c2)[C@@H]2[C@@H](CCN2C(=O)c2ccc(F)cc2)[C@H](CO)N3C)cc1`: the compound was called inactive.
As for `Nc1nc(-c2cc3c(cc2Cl)OCCO3)cs1`, the compound was called inactive.
Turning to `C[C@H](CO)N1C[C@H](C)[C@@H](CN(C)C(=O)Nc2cccc3ccccc23)Oc2c(NC(=O)Nc3ccc(C(F)(F)F)cc3)cccc2C1=O`, the call was inactive.
Consider `C[C@H]1CN([C@@H](C)CO)C(=O)c2cc(-c3ccccc3)cnc2O[C@@H]1CN(C)C(=O)c1cccc(F)c1`, for which the result was inactive.
The result for `CO[C@H]1CN(C)C(=O)c2cc(NC(=O)Nc3ccc(Cl)c(Cl)c3)ccc2OC[C@@H](C)NC[C@H]1C` reads “inactive”.
As to `C[C@@H]1CN([C@H](C)CO)C(=O)c2cc(NC(=O)C3CCCCC3)ccc2O[C@@H]1CN(C)Cc1ccc(-c2ccccc2)cc1`, the compound was called inactive.
To `CO[C@@H]1CN(C)C(=O)c2ccc(NC(=O)c3ccc(-c4ccccc4)cc3)cc2OC[C@H](C)NC[C@H]1C` belongs “inactive”; to `CCC(C)(C)NC(=O)C(OC(=O)c1ccco1)c1ccccc1OC` (configuration not stated), “inactive”; to `COC(=O)C[C@H]1CC[C@@H]2[C@@H](COc3ccc(NC(=O)Cc4cccs4)cc3C(=O)N2C)O1`, “inactive”.
For `C[C@H](CO)N1C[C@H](C)[C@H](CN(C)C)Oc2cc(C#C[C@@H](C)O)ccc2S1(=O)=O`, the outcome was inactive.
As to `C[C@@H]1CN([C@@H](C)CO)C(=O)c2cc(-c3ccccc3)cnc2O[C@H]1CN(C)Cc1ccccc1`, the result was inactive.
The result for `C[C@@H]1CN([C@@H](C)CO)C(=O)c2cccc(NC(=O)Nc3ccc(C(F)(F)F)cc3)c2O[C@H]1CN(C)C(=O)Nc1cccc2ccccc12` reads “inactive”; that for `COC(=O)c1cn(CC(=O)NCc2ccco2)c2ccccc12`, “inactive”.
Regarding `NC(=O)C1=C[C@H](c2coc3ccccc3c2=O)C[C@H](OCCCCO)O1`, the compound was classed as inactive.
As to `Cc1ccc(NC(=O)COC(=O)c2cc(Cl)ccc2[N+](=O)[O-])c(C)c1`, the compound was classed as inactive.
The result for `O=C(OCC(O)C(O)COC(=O)c1ccccc1)c1ccccc1` (configuration not stated) reads “inactive”; that for `CO[C@H]1CN(C)C(=O)c2ccc(NC(=O)c3ccc(-c4ccccc4)cc3)cc2OC[C@H](C)NC[C@H]1C`, “inactive”; that for `O=C(CCC(=O)c1cccs1)NCc1cccnc1`, “inactive”.
As for `CO[C@H]1CN(C)C(=O)c2ccc(NC(=O)c3ccc(-c4ccccc4)cc3)cc2OC[C@H](C)NC[C@@H]1C`, the call was inactive.
In the case of `O=C(Nc1ccccc1F)N1C[C@@H]2[C@H](c3ccccc31)[C@@H](CO)N2C(=O)C1CC1`, the call was inactive.
The result for `N#C[C@@H]1[C@H](c2ccccc2C2=CCCCC2)[C@@H](CO)N1S(=O)(=O)c1ccccc1` reads “inactive”; that for `C[C@H]1CN([C@@H](C)CO)C(=O)c2cc(NC(=O)CCCN(C)C)ccc2O[C@H]1CN(C)Cc1ccc(-c2ccccc2)cc1`, “inactive”; that for `COC(=O)C[C@@H]1CC[C@H]2[C@@H](COc3ccc(NC(=O)Cc4cccs4)cc3C(=O)N2C)O1`, “inactive”.
As to `Cc1cccc(NC(=O)Nc2ccc(S(=O)(=O)Nc3onc(C)c3C)cc2)c1`, the compound was called inactive.
The result for `O=C(c1cccnc1)N1C[C@H]2[C@@H](c3ccccc31)[C@H](CO)N2CC1CCCC1` reads “inactive”; that for `C[C@H](O)C#Cc1ccc2c(c1)O[C@H](CN(C)C)[C@H](C)CN([C@H](C)CO)S2(=O)=O`, “inactive”.
`C[C@@H]1CN([C@H](C)CO)C(=O)c2cc(NC(=O)CCCN(C)C)ccc2O[C@H]1CN(C)Cc1ccc(-c2ccccc2)cc1`: the compound was called inactive.
`C[C@@H](O)C#Cc1ccc2c(c1)O[C@@H](CN(C)C)[C@@H](C)CN([C@@H](C)CO)S2(=O)=O`: the outcome was inactive.
The result for `Cc1ccc(O)c(-c2cc(-c3cccc(Br)c3)n[nH]2)c1` reads “inactive”; that for `C[C@@H]1CN([C@H](C)CO)C(=O)c2cc(NC(=O)C3CCCCC3)ccc2O[C@H]1CN(C)Cc1ccc(-c2ccccc2)cc1`, “inactive”; that for `COc1ccccc1N(CC(=O)N(CC(C)C)CC(C)C)S(=O)(=O)c1cccs1`, “inactive”.
To `Cc1cc(C)n2ncc(C(=O)NCc3ccc(Cl)cc3)c2n1` belongs “inactive”; to `Cc1ccccc1S(=O)(=O)N1CC[C@H]2[C@H](CO)Nc3ccc(-c4ccc(C#N)cc4)cc3[C@H]21`, “inactive”.
The result for `Cc1ccc([N+](=O)[O-])cc1NC(=O)CN(C(=O)c1ccccc1Cl)C1CCCCC1` reads “inactive”.
`CN(C)C(=O)c1ccc(-c2ccc3c(c2)[C@H]2[C@H](CCN2C(=O)c2ccc(F)cc2)[C@@H](CO)N3C)cc1`: the compound was called inactive.
For the compound `Cc1ccc(S(=O)(=O)N2CC[C@@H]3[C@H](CO)Nc4ccc(-c5cccc(C(=O)N(C)C)c5)cc4[C@@H]32)cc1`, the compound was classed as inactive.
With `Cc1ccc(S(=O)(=O)N2CC[C@H]3[C@H](CO)Nc4ccc(-c5cccc(C(=O)N(C)C)c5)cc4[C@H]32)cc1`, the outcome was inactive.
As to `C[C@@H]1CN([C@H](C)CO)C(=O)c2cc(-c3ccccc3)cnc2O[C@H]1CN(C)C(=O)c1cccc(F)c1`, the result was inactive.
In the case of `C[C@@H]1CN([C@H](C)CO)C(=O)c2cc(-c3ccccc3)cnc2O[C@H]1CN(C)Cc1ccccc1`, the compound was called inactive.
Turning to `C[C@@H]1CN([C@H](C)CO)C(=O)c2cc(NC(=O)CCCN(C)C)ccc2O[C@@H]1CN(C)Cc1ccc(-c2ccccc2)cc1`, the compound was classed as inactive.
With `CN1c2ccc(-c3ccccc3)cc2[C@@H]2[C@@H](CCN2C(=O)CN2CCOCC2)[C@@H]1CO`, the compound was classed as inactive.
To `O=C(CCNS(=O)(=O)c1cccc2nonc12)NC1CCCc2ccccc21` (configuration not stated) belongs “inactive”; to `COc1ccc(-c2oc3ncnc(NCCCN4CCOCC4)c3c2-c2ccc(OC)cc2)cc1`, “inactive”; to `Cc1ccc(CS(=O)Cc2ccc(C(=O)NC3CCCC(C)C3C)o2)cc1` (configuration not stated), “inactive”.
On to `COc1cccc(-c2ccc3c(c2)[C@@H]2[C@@H](CCN2S(=O)(=O)c2cccc(OC)c2)[C@@H](CO)N3)c1`, for which the compound was classed as inactive.
In the case of `COc1ccc([N+](=O)[O-])cc1NS(=O)(=O)c1ccc(C(=O)N2CCCC2)cc1`, the compound was classed as inactive.
The result for `C[C@H](CO)N1C[C@H](C)[C@H](CN(C)Cc2ccc(-c3ccccc3)cc2)Oc2ccc(NC(=O)C3CCCCC3)cc2C1=O` reads “inactive”; that for `C[C@H](O)C#Cc1ccc2c(c1)O[C@@H](CN(C)C)[C@H](C)CN([C@H](C)CO)S2(=O)=O`, “inactive”.
For the compound `CCc1ccc(NC(=O)CSc2nnc(-c3ccco3)o2)cc1`, the compound was called inactive.
For the compound `Cc1ccc(C(O)c2ncc(-c3cccc4ccccc34)[nH]2)cc1F` (configuration not stated), the outcome was inactive.
`COC(=O)C[C@H]1CC[C@H]2[C@H](COc3ccc(NC(=O)Cc4cccs4)cc3C(=O)N2C)O1`: the compound was called inactive.
Regarding `COC(=O)C[C@@H]1CC[C@@H]2[C@H](COc3ccc(NC(=O)Cc4cccs4)cc3C(=O)N2C)O1`, the result was inactive.
To `C[C@H](O)C#Cc1ccc2c(c1)O[C@@H](CN(C)C)[C@H](C)CN([C@@H](C)CO)S2(=O)=O` belongs “inactive”.
The result for `CO[C@@H]1CN(C)C(=O)c2cc(NC(=O)Nc3ccc(Cl)c(Cl)c3)ccc2OC[C@@H](C)NC[C@@H]1C` reads “inactive”; that for `Cc1ccc(S(=O)(=O)N2CC[C@@H]3[C@@H](CO)Nc4ccc(-c5cccc(C(=O)N(C)C)c5)cc4[C@@H]32)cc1`, “inactive”.
Turning to `C[C@H](O)C#Cc1ccc2c(c1)O[C@H](CN(C)C)[C@@H](C)CN([C@@H](C)CO)S2(=O)=O`, the compound was called inactive.
To `Cc1ccc(N(CC(=O)NCc2ccco2)S(=O)(=O)c2ccccc2)cc1` belongs “inactive”.
The result for `CCN1CCN(C(c2ccccc2)c2nnnn2Cc2ccccc2)CC1` (configuration not stated) reads “inactive”; that for `C[C@H](CO)N1C[C@H](C)[C@@H](CN(C)Cc2ccc(-c3ccccc3)cc2)Oc2ccc(NC(=O)C3CCCCC3)cc2C1=O`, “inactive”.
Take `O=C(NCCS(=O)(=O)N1CCN(c2ccc(F)cc2)CC1)c1ccc(Br)o1`: the result was inactive.
The result for `CC(C)NC(=O)N(C)C[C@H]1Oc2ccc(NC(=O)CCN3CCOCC3)cc2C(=O)N([C@H](C)CO)C[C@@H]1C` reads “inactive”; that for `COCC(=O)Nc1ccc2c(c1)C(=O)N(C)[C@@H]1CC[C@H](CC(=O)NCc3ccccc3Cl)O[C@H]1CO2`, “inactive”.
